# Reference: ChEMBL document CHEMBL3433997, “St. Jude Leishmania screening dataset” (2016)
# Legend:
# Format in all cases: functional
# [1] = biological target: Solute carrier family 2, facilitated glucose transporter member 1 (Homo sapiens) (UniProt P11166); assay: ST_JUDE_LEISH: Cytotoxicity at 2uM final concentration against transgenic Leishmania Mexicana promastigotes LmGLUT1 that are glucose transport deficient and complemented with the human glucose transporter GLUT1. Activity is measured by DNA content using SYBR green in vitro
# [2] = biological target: Hexose transporter 1 (Plasmodium falciparum) (UniProt O97467); assay: ST_JUDE_LEISH: Cytotoxicity at 2uM final concentration against transgenic Leishmania Mexicana promastigotes LmPfHT that are glucose transport deficient and complemented with the Plasmodium falciparum hexose transporter. Activity is measured by DNA content using SYBR green in vitro
# [3] = biological target: Glucose transporter (Leishmania mexicana) (UniProt O61059); assay: ST_JUDE_LEISH: Cytotoxicity at 2uM final concentration against transgenic Leishmania Mexicana promastigotes LmGT2 that are glucose transport deficient and complemented with the L. Mexicana glucose transporter 2. Activity is measured by DNA content using SYBR green in vitro
# Sequence of Solute carrier family 2, facilitated glucose transporter member 1 (Homo sapiens) (P11166 whole entry): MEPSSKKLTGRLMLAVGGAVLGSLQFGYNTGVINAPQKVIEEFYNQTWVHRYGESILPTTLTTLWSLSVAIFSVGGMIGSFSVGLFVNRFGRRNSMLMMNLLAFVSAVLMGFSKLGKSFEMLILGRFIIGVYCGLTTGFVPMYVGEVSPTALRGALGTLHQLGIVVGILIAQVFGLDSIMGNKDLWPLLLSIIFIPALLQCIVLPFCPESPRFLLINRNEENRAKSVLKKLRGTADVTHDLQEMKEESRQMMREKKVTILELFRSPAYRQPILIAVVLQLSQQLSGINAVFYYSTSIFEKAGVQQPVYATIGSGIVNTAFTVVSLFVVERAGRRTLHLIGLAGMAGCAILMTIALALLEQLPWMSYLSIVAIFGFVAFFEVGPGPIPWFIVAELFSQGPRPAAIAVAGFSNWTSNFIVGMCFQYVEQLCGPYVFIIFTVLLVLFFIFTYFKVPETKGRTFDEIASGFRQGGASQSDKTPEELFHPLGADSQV
Structure (SMILES),inhibition [1],inhibition [2],inhibition [3]
O=c1c2ccccc2[nH]c2cc(Cl)ccc12,5.11%,7.05%,0.77%
COc1ccc(C2CC(c3cccs3)=NN2C(=O)c2ccccc2)cc1OC (stereo not drawn),6.92%,1.98%,5.57%
NC1(C(=O)O)Cc2ccc(Cl)cc2C1 (stereo not drawn),5.91%,2.95%,3.62%
COc1ccc(CNC2CCN(C)CC2)cc1-c1ccc(S(=O)(=O)NC2CCC2)c(C)c1,0%,-0.22%,-0.25%
Cc1c(CNCCCNc2nc3ccccc3[nH]2)[nH]c2cc(Cl)cc(Cl)c12,25.5%,49.4%,41.6%
COc1cc(Nc2nccc(N3CCC(NC(=O)c4cccc(NC(C)=O)c4)C3)n2)cc(OC)c1OC (stereo not drawn),0.31%,0.55%,-0.85%
CCCCCCCc1c(C)[nH]c2ccc(F)cc2c1=O,-0.05%,0.32%,-0.32%
CCCCCN1C(=O)N(c2ccc(Cl)c(Cl)c2)C(N(O)C(=O)Nc2ccc(Cl)c(Cl)c2)C1(C)C (stereo not drawn),4.79%,4.73%,2.87%
O=C(Nc1ccc(Br)cc1)N(CCN1CCOCC1)CC(O)COCc1ccc(Cl)c(Cl)c1 (stereo not drawn),2.07%,1.38%,-5.49%
COC(=O)c1cc(C(=O)CN(Cc2ccccc2)C(C)C)ccc1O,4.78%,5.9%,4.16%
Cc1cc(OCCCN2CCN(CCN3CCOCC3)CC2)ccc1NC(=O)COc1ccc(Cl)cc1C(=O)c1cc(Cl)cc(C#N)c1,2.6%,0.79%,2.48%
Cc1ccc(NC(=O)c2cccc(CN3CCCN(CC4CCCCC4)CC3)c2)cc1F,-0.17%,0.26%,0.75%
Cc1cccc2nc(-c3cccc(-c4cccc(C(=O)NCc5nccn5C)c4)c3)[nH]c12,11.5%,10.8%,10.2%
COc1ccc(CN(C)CCCOc2ccc(NC(=O)c3cccc4c(=O)c5cccc(F)c5[nH]c34)cc2)cc1OC,4.27%,3.24%,3.1%
CC(C)(C)CCOC(=O)N1CCc2c(cc(O)c(O)c2Cl)C(c2ccc(O)cc2)C1 (stereo not drawn),-1.94%,0.65%,14%
Cc1ccc(-n2c(Sc3ncnc4sccc34)nnc2N2CCCC2)cc1,2.72%,2.48%,1.41%
Cc1cccc2nc(-c3ccc(-c4ccc(CNCC5CCCO5)cc4)cc3)[nH]c12 (stereo not drawn),16.3%,14.9%,6.42%
O=C(NCCCCN1CCC(O)(c2ccc(Cl)cc2)CC1)c1ccc(Br)cc1,4.03%,2.65%,4.04%

Structure (SMILES),inhibition [1],inhibition [2],inhibition [3]
COc1ccc2[nH]ccc(=NN=Cc3cccc(F)c3)c2c1,1.01%,2.87%,0.07%
CCNc1cc(C(=O)N[C@@H](Cc2ccccc2)[C@H](O)CNC2(C(C)C)CCC2)cc(N2CCCCS2(=O)=O)c1,-0.22%,0.75%,-2.45%
CC1CCN(C(=O)C(Cc2c[nH]c3ccccc23)NS(=O)(=O)c2ccc(Cl)cc2)CC1 (stereo not drawn),0.31%,1.31%,-0.09%
Cc1ccn2c(C(=O)N3CCN(c4cccc5c4nc(-c4ccoc4)n5Cc4ccccn4)CC3)c(C)nc2c1,2.33%,1.01%,-0.49%
CC(=O)N[C@H](C(=O)Nc1ccc(-c2ccc(-c3nc4cc(C(F)(F)F)ccc4[nH]3)s2)cc1)C(C)C,5.68%,5.3%,4.22%
OC(CNc1ccnc(Nc2ccc(Cl)cc2)n1)c1ccccc1C(F)(F)F (stereo not drawn),10%,9.74%,5.08%
O=C(NCc1cccc(F)c1)Nc1cccc(-c2cccc(-c3nc4cc(C(F)(F)F)ccc4[nH]3)c2)c1,0.12%,2.8%,-2.1%
Cc1cc(NCCCCCCNc2cc(C)nc3c(C)cccc23)c2cccc(C)c2n1,3.76%,7.91%,0.85%
COc1ccc(-c2ccc(NC(=O)c3ccc(C#N)cc3)c(F)c2)cc1CN(C)CCN(C)C,0.85%,-0.56%,0.45%
Cc1cccc2nc(-c3cccc(-c4ccc(NC(=O)NCc5ccccc5)cc4)c3)[nH]c12,1.51%,2.74%,1.31%
O=C(Nc1cccc(CN2CCN(C(=O)c3cccc(Cl)c3)CC2)c1)c1cccs1,5.62%,4.14%,2.57%
c1cncc(Oc2ccc(Nc3ccnc4cc(-c5cccc(CNCCN6CCOCC6)c5)ccc34)cc2)c1,0.19%,-1.57%,1.1%
CCOc1cc(Cc2cnc(N)nc2N)ccc1OC,0.52%,0.12%,-0.73%
CN/C(=N\O)NCCN(C)C,3.01%,4.18%,3.91%
Nc1nccc2ccc(-c3cccc4ncccc34)cc12,1.74%,0.04%,1.15%
CS(=O)(=O)c1ccc(CNCc2ccc(-c3cccc(-c4nc5ccccc5[nH]4)c3)cc2)cc1,17.3%,15.6%,14%
CC(C)c1ccc(O)cc1Nc1ccnc2ccc(C(F)(F)F)cc12,1.29%,-0.72%,-0.66%
C=CCn1c(=N)n(CC(O)c2ccc(Cl)c(Cl)c2)c2ccccc21 (stereo not drawn),2.79%,3.84%,0.9%
